PubChem BioAssay AID1159506 (National Center for Advancing Translational Sciences (NCATS), 2015)
Whole data set: some 59,000 sequences, median the read-out near -0.00055, cut for the lowest 2% near -2. Many of the other results were omitted from the sample, so the lowest values are more common in it than they were.

test: Identification of proteins required for the processing of the EWS-FLI1 nascent transcript; conditions: TC32 Ewing sarcoma NR0B1-luc vs CMV-luc (EWS-FLI1 target promoter against control promoter), 48 h; screened at 20 nM (by protocol);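 note: robust z of luciferase light less the median z of siRNAs with the same seed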
In short: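 Readout: OneGlo luminescence, 48 h post-transfection, TC32-NR0B1-luc vs TC32-CMV-luc in parallel. siRNA 20 nM final, RNAiMax lipid, 600 cells/well; z-score-MAD transformed, then seed-adjusted.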

| Sequence | seed-corrected z-score |
| --- | --- |
| UUUGGGAUCAAAUCGGUGG against NAPSA | 0.0625 |
| UGUGCUAUAAGAGAUCCAG against TANC2 | -0.454 |
| AGUUGUCCAAUGCAGAUGU against ZDHHC24 | -0.264 |
| UUUGGUUUGGAAAAGGUAC against KMT5A | 0.072 |
| UAGUGUACUCUAGAGCCCG against PLEKHG4 | 0.519 |
| UUUCGAACACGAAACAUUC against LOC340089 | -0.0497 |
| UUAAUUCCCGUGCCCUUGG against PON2 | -3.2 |
| UUCUGGUUAGUCAUAUUGG against HDAC1 | -0.41 |
| UUUUAUUCUUUCGCUUUUU against MEAF6 | -1.39 |
| UAAAGACUACAAGCACAGC against OR51B5 | -2.14 |
| AAACGGUACAGAGCGCUGC against C1orf233 | -1.64 |
| UCAGAGUUGGUGACUAUGC against MUC21 | 0.222 |
| UAUCCUUCAGGCUAAGAUG against SGOL1 | -2.83 |
| UGUUGUAGAUCCAUAGUUC against KLHDC2 | -4.33 |
| UAAGAAAAUAGGGAGGCCG against H1F0 | 0.96 |
| UACUCGAAGAUCAUCUUGG against MYO6 | -0.142 |
| UGGUCAUUUGGUAUGAGGC against CAPRIN2 | 0.0796 |
| AACGAAACAAACUUGGUCC against NGEF | 0.943 |
| UUCUGGAUUAGAAAGGUUC against NKRF | 0.43 |
| AAUGUACUAUCUACUUGCC against ZNF507 | -0.378 |
| AUAGUCAGCUGUGCUCUGC against FLJ16423 | -0.343 |
| UUGCUUAUUCUCUCUCACG against CAAP1 | -3.02 |

| Sequence | seed-corrected z-score |
| --- | --- |
| UUGGUUUAAAGUUAAGUUG against C5orf63 | -2.45 |
| ACCGUUAAAACAAGCUUCG against NBAS | 0.0519 |
| UAGAGUUUCGGUUUAAAUG against RBBP5 | 0.215 |
| UUAGUUCGUUCCUCUGUGC against PSMC5 | 1.1 |
| UUGUGGUUCUCGGAUACGC against CDH15 | -0.955 |
| UAGGGAACUCGUAUCUAGC against RNF213 | 0.191 |
| UUGGGUUCGAUAUCUGCUU against CALML4 | 0.413 |
| UAUUGAUCUGCCGAGGAGC against CYFIP1 | -0.5 |
| AGUGUCUCUACUCAGGUUC against CSF2 | 1.91 |
| AAACAGACCACCUCGUAGG against MTUS2-AS1 | 0.795 |
| UAUGGGUUCAUCAGGCUCA against SH2D2A | -3.05 |
| ACUGUUAUCAGGAAAGUCC against PLCB2 | -0.539 |
| AAUAAAGACGGAUUUAUUC against HTATIP2 | 0.204 |
| AAAUCCUCCAAACAUGUGC against ZNRF2 | -0.0777 |
| UACAAGAAUAGUCACAAUG against OR5H1 | 0.319 |
| UGCUGCAUGACAUCCACCC against SORBS3 | 0.835 |
| AUAAUAUGAUUCCUAAUCC against FAM188A | 0.685 |
| UCAUUGUUCAAGGUCAUUC against ABTB2 | 0.182 |
| UCCUCGUUCAGCACCCUUC against DNAJB13 | -0.18 |
| UCUCCAACCAAUUGCCUCC against LOC200726 | -0.147 |
| UCCCGUACCAAGGGUAGCU against FAM78B | 0.456 |
| UAGUGGAUAUAUCUCGGCC against YLPM1 | 0.196 |

| Sequence | seed-corrected z-score |
| --- | --- |
| UUCGGGUUGUUCUUUUUCC against TCHP | 0.00716 |
| UGUGGUCAAAGAGGAGAUG against SH3TC2 | -2.8 |
| UACUGUAUAGGAAACGAUC against ESPL1 | -0.0398 |
| AUCUUGGACAGAUAUAAUC against RNF126 | -2.4 |
| UUAGGAACUCGAACGACGU against GTF2F1 | 0.889 |
| UCUGUUAGCAGCUGGUUUG against SH3D19 | -2.01 |
| UGAAGGAUUUGUGACAUAC against ZFP28 | -0.0712 |
| UCAUUUCUAAGACCGCAUG against HNRNPUL1 | -0.605 |
| UCAUAAGUGACAAGGCUGC against DCTN2 | -0.548 |
| AACUAAACCAGCUCGCUUC against LRRC8C | 2.39 |
| UCUCUGUAUCGUAUGGUGG against NTN4 | -0.868 |
| UUGCGACUCAUGAAAUGGG against INO80 | 0.511 |
| UUCGAAUAGUAGAAAGUCG against ABCB5 | 0.0668 |
| UGAUCUGUGACUGCUCUUC against AP2M1 | -2.2 |
| UUUAAGUCAAAUCUUGUCC against WTIP | -0.633 |
| UUGAUUUCCACUCCUUUUG against SGCD | -0.522 |
| AAAUGUCUUAGGGAUUGGG against ITPRIPL1 | -2.1 |
| UUCUUAGCUCCCACGAUCC against ZNF512 | 0.51 |
| UUCCUGAUUAGUAAUGUCG against RAB5B | 0.136 |
| UCCCAAGUCGCUCAAGUUC against LOC389834 | 0.29 |
| UUGGGAUAAUGAUUGUUAC against OR10AG1 | -0.676 |
| UGGUUGUUAAAGGUCAUGG against HIPK2 | -2.07 |
